Values joined by “and” are separate entries in the source; they are usually repeats but may differ in a detail not shown here. Identical values can stand only once. Unmarked numbers belong to inactive results. Inconclusive results are not listed. Active and inactive are the calls of the source. Unless noted, the call rests on the fitted dose curve; in most records, active means well fitted curve in the direction sought with a large enough effect; inconclusive means small, poorly fitted or top-dose-only effect, or another doubt; inactive means no such curve, though single readings can be large; an effect the other way counts as inactive or inconclusive.

These results are taken from PubChem BioAssay (NCATS).

The nature of assay [1]: Cell Viability - Mesenchymal (AID 546).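 Further: cells exposed to compound for 40 hours before reading.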 Further: potency means the concentration at half of the fitted maximal effect. To be noted: mesenchymal cells viability, qHTS; activity change, negative = cytotoxicity: at 91.7 µM (top of the series). The gist of the method:
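CellTiter-Glo luminescence (intracellular ATP, 20 min room temperature) after 40 hr compound exposure at 37 °C of 1000 glomerulus-derived human kidney mesenchymal cells/well; AC50 values obtained by fitting qHTS concentration-response data to the Hill equation.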
A general note: In qHTS, concentration-response curves come from the screen itself.

The nature of assay [2]: Cellular Toxicity (caspase-3) HepG2 (AID 654). Further: potency means the concentration at half of the fitted maximal effect.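 On caspase-3 activation: cells exposed to compound for 16 hours before reading; 0% = DMSO alone and 100% = caspase signal from 100 µM tamoxifen.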 To be noted: HepG2 caspase-3 activation, luminescence; series mostly up to 92.2 µM. The gist of the method: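 Luminescent Caspase-Glo 3/7 readout after 16 hr compound exposure of human hepatocellular carcinoma HepG2 cells at 37 °C; qHTS concentration-response, normalized DMSO = 0%, 100 uM tamoxifen = 100%; AC50 by standard Hill equation.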

Assay [3] in a line: Cellular Toxicity (caspase-3) Jurkat (AID 655).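 Further: cells exposed to compound for 16 h at 37 °C before reading.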 To be noted: Jurkat caspase-3 activation, luminescence; series mostly up to 92.2 µM. Put shortly: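 qHTS in human Jurkat T-cell leukemia line: 16 hr compound treatment at 37 °C, caspase-3/7 activity measured by Caspase-Glo luminescence. AC50 derived from Hill equation.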
Assay [4] in a line: Cellular Toxicity (caspase-3) BJ (AID 658).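 Further: cells exposed to compound for 16 hours.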 To be noted: BJ fibroblasts, luminescence, normalized: DMSO 0%, staurosporine 100%; series mostly up to 91.7 µM. The gist of the method:
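Caspase-Glo 3/7 luminescence, read 1 hr after reagent at room temperature, in normal BJ fibroblasts exposed 16 hours at 37 °C. AC50 values from Hill-equation concentration-response, scaled between DMSO basal and 10 uM staurosporine as 100%.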

Assay [5] in a line: Cellular Toxicity (caspase-3) MRC-5 (AID 659). To be noted: MRC-5 cells, luminescence, normalized: DMSO 0%, 10 µM staurosporine 100%; series mostly up to 91.7 µM. The gist of the method:
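Luminescent Caspase-Glo 3/7 read-out (1 h, room temperature) after a 16 h, 37 °C compound exposure of MRC-5 lung fibroblasts at 1500 cells/well. Concentration-response AC50 from Hill equation; 0% DMSO, 100% 10 uM staurosporine.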

Assay [6] in a line: Cellular Toxicity (caspase-3) Mesangial (AID 660).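 Further: combined caspase 3 and 7 activity read by Caspase-Glo luminescence; cells exposed to compound for 16 h before the caspase read.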 Further: potency means the concentration at half of the fitted maximal effect. To be noted: mesangial cells; Potency: caspase-3 activation; series mostly up to 91.7 µM. The gist of the method:
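Luminescent Caspase-Glo 3/7 readout (aminoluciferin substrate cleavage, 20 min RT) after 16 h compound exposure at 37 °C of normal human mesangial cells. Signal increase normalized between DMSO basal and 100 uM tamoxifen; Hill-equation AC50.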

The nature of assay [7]: Cellular Toxicity (caspase-3) SK-N-SH (AID 661).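 Further: cells exposed to compound for 16 hours.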 Further: potency means the concentration at half of the fitted maximal effect. The settings on record: SK-N-SH caspase-3 activation, qHTS; series mostly up to 91.7 µM. The gist of the method: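 Luminescent Caspase-Glo 3/7 read-out after 16 hr compound exposure of SK-N-SH neuroblastoma cells at 37 °C. Signal increase normalized to DMSO (basal) and 10 uM staurosporine (100%); AC50 from Hill equation fits of qHTS concentration-response data.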

Assay [8] can be described thus: Cellular Toxicity (caspase-3) H-4-II-E (AID 663).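 Further: cells exposed to compound for 16 hr before readout.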 The settings on record: H-4-II-E rat hepatoma, scaled: DMSO 0%, 100 µM tamoxifen 100%; at 92.2 µM (top of the series). Put shortly:
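Caspase 3/7 activation measured by luminescent aminoluciferin substrate cleavage after 16 hr compound treatment of H-4-II-E cells in complete medium. Increase normalized between DMSO (basal) and 100 uM tamoxifen (100%); Hill-equation AC50 from concentration-response.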

A short description of assay [9]: Cellular Toxicity (caspase-3) Hek293 (AID 664).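 Further: cells exposed to compound for 16 h at 37 °C before readout.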 The settings on record: HEK293 caspase-3 activation, DMSO = 0%, 100 µM tamoxifen = 100%; at 92.2 µM (top of the series). Put shortly: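 Luminescent Caspase-Glo 3/7 readout (aminoluciferin release) in HEK293 cells after 16 h compound treatment, 37 °C. Normalization: DMSO = basal, 100 uM tamoxifen = 100% stimulation. Concentration-response fitted with standard Hill equation for AC50.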

For assay [10], the target named is 3',5'-cyclic-AMP phosphodiesterase 4B (Homo sapiens) (UniProt Q07343). The assay can be described thus: qHTS Assay for Inhibitors of PDE-IV (AID 607; active means well fitted activation curve with a large enough effect in the main read-out, with a control signal flat, not every such curve was filed as active; further: % of control where 0% means no effect). To be noted: HEK293 ACTOne CNG channel cells, membrane potential fluorescence; series mostly up to 22.9 µM. The gist of the method: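 Live HEK293 cells with a modified cyclic nucleotide-gated (CNG) channel report intracellular cAMP via membrane-potential dye fluorescence (ex 535/em 590 nm). Endogenous PDE-IV was targeted. Compounds were tested at up to 22.9 uM final; RO 20-1724 100 uM served as control.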
3',5'-cyclic-AMP phosphodiesterase 4B (Homo sapiens), sequence (Q07343 whole entry, looked up): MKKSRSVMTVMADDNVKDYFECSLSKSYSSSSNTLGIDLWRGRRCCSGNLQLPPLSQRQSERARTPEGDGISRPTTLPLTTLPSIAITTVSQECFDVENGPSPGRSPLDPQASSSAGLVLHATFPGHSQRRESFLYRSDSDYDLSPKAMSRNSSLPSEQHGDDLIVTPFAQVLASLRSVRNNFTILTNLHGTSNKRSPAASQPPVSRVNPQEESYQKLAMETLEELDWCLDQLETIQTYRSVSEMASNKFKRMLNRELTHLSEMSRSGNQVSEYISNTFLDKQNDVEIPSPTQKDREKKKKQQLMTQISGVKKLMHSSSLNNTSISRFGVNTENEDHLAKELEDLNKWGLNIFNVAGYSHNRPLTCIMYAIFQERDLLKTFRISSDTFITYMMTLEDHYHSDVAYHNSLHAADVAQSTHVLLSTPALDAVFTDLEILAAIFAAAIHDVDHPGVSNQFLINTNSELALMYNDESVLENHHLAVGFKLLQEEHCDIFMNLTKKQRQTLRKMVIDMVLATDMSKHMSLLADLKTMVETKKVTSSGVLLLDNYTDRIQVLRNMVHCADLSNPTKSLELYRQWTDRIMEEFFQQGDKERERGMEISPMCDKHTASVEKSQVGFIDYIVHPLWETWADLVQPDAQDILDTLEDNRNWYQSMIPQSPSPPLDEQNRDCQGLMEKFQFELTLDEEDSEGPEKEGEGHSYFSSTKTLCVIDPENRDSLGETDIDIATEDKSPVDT

For the molecule `CCCOC(=O)c1ccc(O)cc1`, the Potency entry in assay [1], in assay [2], in [3], in assay [6] and in assay [7] was “inactive” in each case. The call in assay [4] and in assay [5] was inactive. The caspase-3 activation in [8] is 1.99% and 0.213%; in assay [9] it was 0.939% and -1.18%.

Take `CN1CCC[C@H]1c1cccnc1`: the Potency result in assay [1], in assay [2], in assay [3], in assay [6] and in [7] was “inactive” in each case. Moreover, the call in [4] and in assay [5] was inactive. The caspase-3 activation was -0.172% in [8] and 1.08% in assay [9].

With `CN(C)c1ccc(N=NS(=O)(=O)O)cc1`, the Potency result in [1], in [2], in assay [3], in assay [6] and in assay [7] was “inactive” throughout. For the same molecule, the call in assay [4] and in assay [5] was inactive. The caspase-3 activation was 11.8% in [8] and -1.18% in assay [9].

As for `Nc1ccc(O)c(C(=O)O)c1`, the Potency result in assay [1], in [2], in [3], in assay [6] and in assay [7] was “inactive” each time. In addition, the result in assay [10], in assay [4] and in assay [5] was inactive. The figures for the caspase-3 activation in assay [8] and in [9] were -0.695% and 0.369%, respectively.

`O=C(Nc1ccccc1)c1cc([N+](=O)[O-])ccc1Cl`: in assay [10], the molecule was classed as inactive.

In the case of `CC1(C)S[C@@H]2[C@H](NC(=O)[C@H](N)c3ccccc3)C(=O)N2[C@H]1C(=O)O`, the Potency entry in assay [1], in assay [2], in [3], in [6] and in [7] was “inactive” in each case. In addition, the call in [4] and in assay [5] was inactive. Further, the caspase-3 activation is 0.54% in assay [8] and -0.638% in [9].

In the case of `Nc1nc2ccc([N+](=O)[O-])cc2s1`, the Potency entry in assay [1], in assay [2], in [3], in [6] and in assay [7] was “inactive” in each case. For the same molecule, the molecule was classed as inactive in assay [4] and in [5]. The caspase-3 activation in assay [8] was -1.1%; in assay [9] it was -4.39%.

As for `O=C(O)/C=C\C(=O)O`, the Potency entry in assay [1], in assay [2], in assay [3], in assay [6] and in [7] was “inactive” throughout. Besides, the molecule was called inactive in assay [4] and in assay [5]. Moreover, the caspase-3 activation was 0.648% in assay [8] and -1.35% in assay [9].

With `C#C[C@]1(O)CC[C@H]2[C@@H]3CCc4cc(O)ccc4[C@H]3CC[C@@]21C`, the Potency entry in assay [1], in [2], in assay [3], in assay [6] and in assay [7] was “inactive” in each case. In addition, the result in assay [4] and in [5] was inactive. For the same molecule, the caspase-3 activation in assay [8] is 3.92%; in assay [9], -0.747%.

For `O=C1C(SCCO)=C(SCCO)C(=O)c2ccccc21`, the molecule was classed as inactive in [10].

Take `C[N+]1(C)CCC(OC(=O)C(c2ccccc2)c2ccccc2)CC1`: the call in assay [10] was inactive.

Turning to `CCCCCCCCCCCCCCCCCC(=O)O`, the Potency result in assay [1], in [2], in [3], in assay [6] and in assay [7] was “inactive” each time. The call in assay [4] and in assay [5] was inactive. Also, the caspase-3 activation is -0.546% in assay [8] and 0.144% in assay [9].

With `N=C(N)SCCc1ccc(CCSC(=N)N)cc1`, in [10], the call was inactive.

For the molecule `c1ccc2sc(SSc3nc4ccccc4s3)nc2c1`, the Potency entry in [1], in assay [2], in assay [3], in assay [6] and in assay [7] was “inactive” throughout. The molecule was called inactive in assay [4] and in assay [5]. Besides, the caspase-3 activation in assay [8] is -0.551%; in assay [9] it was 2.01%.

As for `Oc1ccccc1O`, the Potency result in [1], in [2], in assay [3], in [6] and in assay [7] was “inactive” throughout. In addition, the molecule was called inactive in [10], in assay [4] and in assay [5]. The caspase-3 activation in assay [9] is 7.91%.

For `CN(C)CCC(c1ccc(Cl)cc1)c1ccccn1` (stereo unspecified), the Potency entry in assay [1], in assay [2], in [3], in [6] and in assay [7] was “inactive” each time. Also, the outcome in assay [4] and in assay [5] was inactive. In addition, the caspase-3 activation in [8] is 1.63%; in assay [9], 1.34%.

Consider `CN1CCc2ccccc2Cc2[nH]c3ccccc3c2CC1`, for which the molecule was classed as inactive in [10].

Regarding `CN1[C@@H]2CC[C@H]1CC(OC(c1ccccc1)c1ccccc1)C2` (stereo partly specified), the molecule was called inactive in [10].

On to `CN(C)c1ccc(C(=C2C=CC(=[N+](C)C)C=C2)c2ccccc2)cc1`, for which the Potency in [1] is 316 nM (active); in assay [2], 631 nM (active); in [6], 1260 nM (active); in assay [7] it was 1000 nM (active). For the same molecule, the result in assay [10] was inactive. Also, the values for the caspase-3 activation in assay [8] and in [9] were -4.63% (active) and -9.3% (active), respectively.

Turning to `S=c1[nH]c2ccccc2s1`, the Potency entry in [1], in assay [2], in [3], in assay [6] and in assay [7] was “inactive” throughout. For the same molecule, the molecule was classed as inactive in assay [4] and in [5]. Moreover, the caspase-3 activation in [8] was 0.172%; in assay [9], 1.33%.

Consider `NCCO`, for which the Potency entry in [1], in [2], in [3], in [6] and in assay [7] was “inactive” each time. The call in assay [4] and in assay [5] was inactive. Further, the caspase-3 activation in assay [8] is -0.037%; in assay [9] it was -4.95%.

For the molecule `COc1cc(OC)c(/C=C2/C(=O)Nc3ccccc32)c(OC)c1`, the call in [10] was inactive.

Regarding `Oc1cc2c(cc1O)CN(C(=S)NCCc1ccc(Cl)cc1)CCC2`, the molecule was classed as inactive in assay [10].

In the case of `CCCCCCCC/C=C\CCCCCCCC(=O)NCCO`, in assay [10], the call was inactive.

As for `Ic1ccc(N2CCN(Cc3c[nH]c4ncccc34)CC2)cc1`, the outcome in assay [10] was inactive.

As to `O=C(O)c1cc(=O)c2c(Cl)cc(Cl)cc2[nH]1`, the molecule was classed as inactive in assay [10].

Consider `NCCCCC(=O)O`, for which the call in [10] was inactive.

As for `Cc1ccc(O)c(N=Nc2ccccc2)n1`, the molecule was called inactive in assay [10].

In the case of `CCCn1c(=O)c2[nH]c(-c3ccc(OCC(=O)NCCN)cc3)nc2n(CCC)c1=O`, in [10], the result was inactive.

As for `CC(C)Cc1ccc([C@H](C)C(=O)O)cc1`, the result in assay [10] was inactive.

In the case of `O=C1NC(O)=NC1(c1ccccc1)c1ccccc1`, in assay [10], the outcome was inactive.

Take `COc1cc2c(CCNC(C)=O)c[nH]c2cc1Cl`: the outcome in assay [10] was inactive.
